Values joined by “and” are separate entries in the source; they are usually repeats but may differ in a detail not shown here. Equal entries are not always repeated. Records with an inconclusive call do not appear. A number with no mark means an inactive call. Active and inactive are the calls of the source. The call rests on the fitted dose curve; in most records, active means well fitted curve in the direction sought with a large enough effect in the repeat runs; inconclusive means weak or mixed curves; inactive means no such curve, though single readings can be large; an effect the other way counts as inactive or inconclusive.

The target in assay [1] is Cytochrome P450 2C9 (Homo sapiens) (UniProt P11712). Put plainly: Cytochrome P450 Family 2 Subfamily C Member 9 (CYP2C9) small molecule antagonists: luciferase reporter qHTS assay (AID 1671198). Further: potency means the concentration at half of the fitted maximal effect. To be noted: P450-Glo CYP2C9 enzyme assay, luciferin luminescence; series mostly up to 115 µM. The method, boiled down: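 CYP2C9 activity was measured with a P450-Glo proluciferin substrate. Enzyme–substrate mix was held with compound for 10 min at room temperature, then NADPH regeneration solution was added for 1 h at 37C. Luciferin product was read as luminescence.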

For assay [2], the target named is Cytochrome P450 1A2 (Homo sapiens) (UniProt P05177). Put plainly: Cytochrome P450 Family 1 Subfamily A Member 2 (CYP1A2) small molecule antagonists: luciferase reporter qHTS assay (AID 1671199). Further: potency means the concentration at half of the fitted maximal effect. To be noted: P450-Glo CYP1A2 enzyme, luciferin luminescence, 1 h; series mostly up to 53 µM. The procedure, abridged: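 Compounds were incubated with CYP1A2 and a luminogenic proluciferin substrate for 10 min at room temperature before the reaction was started with NADPH regeneration solution. After 1 h, detection reagent was added and light output, proportional to CYP activity, was recorded.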
In general terms: In a reporter assay the amount or activity of a reporter protein is the signal.

Assay [3] has as its target Voltage-gated inwardly rectifying potassium channel KCNH2 (Homo sapiens) (UniProt Q12809). Put plainly: Human Ether-a-go-go-Related Gene (hERG) channel small molecule antagonists: fluorescence cell-based qHTS assay (AID 1671200). Further: potency means the concentration at half of the fitted maximal effect.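 On activity change, negative = inhibition: hERG-expressing U2OS cells given a thallium stimulus after FluxOR II dye loading.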 To be noted: hERG-U2OS cells, FluxOR thallium flux fluorescence; series mostly up to 76.8 µM. The procedure, abridged: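 Quantitative HTS in hERG-U2OS cells: thallium entry through the channel reports activity, read as continuous 480/540 nm fluorescence over 2 min after stimulus addition.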
In general terms: hERG is a cardiac potassium channel; its block is linked to QT prolongation.

Assay [4] concerns the target Cytochrome P450 3A4 (Homo sapiens) (UniProt P08684). Put plainly: Cytochrome P450 Family 3 Subfamily A Member 4 (CYP3A4) small molecule antagonists: luciferase reporter qHTS assay (AID 1671201). To be noted: P450-Glo CYP3A4 enzyme, luciferin luminescence, 1 h; series mostly up to 115 µM. The procedure, abridged:
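Inhibition of CYP3A4 is measured as loss of light: the enzyme converts a proluciferin substrate to luciferin, detected luminescently. Reaction ran 1 h at room temperature with NADPH regeneration after a 10 min compound preincubation.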
Further: nearly all actives have a fitted effect of over 50% in size.
On the % scale 0 is the no-effect control and ±100 the full control effect.

Cytochrome P450 1A2 (Homo sapiens), sequence (P05177 whole entry, looked up): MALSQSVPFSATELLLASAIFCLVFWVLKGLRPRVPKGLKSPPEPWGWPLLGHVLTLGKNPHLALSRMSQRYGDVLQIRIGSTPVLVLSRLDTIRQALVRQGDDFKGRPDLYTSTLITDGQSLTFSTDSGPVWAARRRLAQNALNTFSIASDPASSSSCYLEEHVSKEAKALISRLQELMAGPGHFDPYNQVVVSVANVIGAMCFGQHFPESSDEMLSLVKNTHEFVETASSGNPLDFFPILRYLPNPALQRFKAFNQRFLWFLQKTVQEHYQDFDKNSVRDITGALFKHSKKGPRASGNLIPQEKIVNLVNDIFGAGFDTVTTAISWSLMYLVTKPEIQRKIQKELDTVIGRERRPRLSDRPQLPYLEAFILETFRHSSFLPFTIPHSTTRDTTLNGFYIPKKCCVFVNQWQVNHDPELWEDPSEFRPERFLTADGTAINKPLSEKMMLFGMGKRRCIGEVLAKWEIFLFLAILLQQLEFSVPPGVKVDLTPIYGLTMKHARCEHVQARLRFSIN
Voltage-gated inwardly rectifying potassium channel KCNH2 (Homo sapiens), sequence (Q12809 whole entry, looked up): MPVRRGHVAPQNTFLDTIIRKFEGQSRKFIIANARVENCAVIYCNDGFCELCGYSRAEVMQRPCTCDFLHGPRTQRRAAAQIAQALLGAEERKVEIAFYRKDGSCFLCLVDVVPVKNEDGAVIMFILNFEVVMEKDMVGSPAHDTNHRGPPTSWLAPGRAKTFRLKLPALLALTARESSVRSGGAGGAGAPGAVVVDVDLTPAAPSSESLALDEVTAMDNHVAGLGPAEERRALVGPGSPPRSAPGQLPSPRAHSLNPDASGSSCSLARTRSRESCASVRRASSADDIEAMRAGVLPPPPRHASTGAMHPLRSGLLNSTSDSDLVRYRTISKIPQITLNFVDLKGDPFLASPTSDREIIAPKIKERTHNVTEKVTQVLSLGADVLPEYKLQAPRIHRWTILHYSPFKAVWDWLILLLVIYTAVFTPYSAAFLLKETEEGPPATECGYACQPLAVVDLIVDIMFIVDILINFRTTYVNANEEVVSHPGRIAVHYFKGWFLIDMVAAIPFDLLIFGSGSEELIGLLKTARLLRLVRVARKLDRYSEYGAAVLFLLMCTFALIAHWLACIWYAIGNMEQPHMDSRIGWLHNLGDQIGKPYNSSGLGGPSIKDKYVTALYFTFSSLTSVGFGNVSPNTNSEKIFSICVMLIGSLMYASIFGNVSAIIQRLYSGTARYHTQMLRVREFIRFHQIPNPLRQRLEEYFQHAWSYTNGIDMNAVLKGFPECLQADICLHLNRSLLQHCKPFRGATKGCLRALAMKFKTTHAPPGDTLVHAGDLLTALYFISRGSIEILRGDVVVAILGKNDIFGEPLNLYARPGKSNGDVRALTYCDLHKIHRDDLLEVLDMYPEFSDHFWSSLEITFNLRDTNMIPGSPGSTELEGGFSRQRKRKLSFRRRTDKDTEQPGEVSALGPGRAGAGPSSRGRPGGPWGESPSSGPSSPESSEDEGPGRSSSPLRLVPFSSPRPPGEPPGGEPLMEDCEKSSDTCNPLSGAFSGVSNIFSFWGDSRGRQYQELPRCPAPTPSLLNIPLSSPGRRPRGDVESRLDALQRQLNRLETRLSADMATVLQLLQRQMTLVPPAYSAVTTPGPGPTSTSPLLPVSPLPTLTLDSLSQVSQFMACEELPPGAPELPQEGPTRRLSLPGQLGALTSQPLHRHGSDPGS
Cytochrome P450 2C9 (Homo sapiens), sequence (P11712 whole entry, looked up): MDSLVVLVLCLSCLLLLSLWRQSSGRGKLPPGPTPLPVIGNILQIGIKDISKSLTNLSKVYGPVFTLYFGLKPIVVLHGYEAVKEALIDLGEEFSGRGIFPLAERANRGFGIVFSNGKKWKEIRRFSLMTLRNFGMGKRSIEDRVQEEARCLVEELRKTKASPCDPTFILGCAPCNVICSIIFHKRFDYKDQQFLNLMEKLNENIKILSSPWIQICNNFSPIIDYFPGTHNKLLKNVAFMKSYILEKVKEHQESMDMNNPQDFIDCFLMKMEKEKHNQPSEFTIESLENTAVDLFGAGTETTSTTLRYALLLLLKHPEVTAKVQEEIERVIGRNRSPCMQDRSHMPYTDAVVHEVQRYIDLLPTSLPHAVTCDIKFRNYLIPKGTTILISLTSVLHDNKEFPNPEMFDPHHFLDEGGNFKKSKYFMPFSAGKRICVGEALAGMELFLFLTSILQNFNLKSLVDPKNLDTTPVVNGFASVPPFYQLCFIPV
Cytochrome P450 3A4 (Homo sapiens), sequence (P08684 whole entry, looked up): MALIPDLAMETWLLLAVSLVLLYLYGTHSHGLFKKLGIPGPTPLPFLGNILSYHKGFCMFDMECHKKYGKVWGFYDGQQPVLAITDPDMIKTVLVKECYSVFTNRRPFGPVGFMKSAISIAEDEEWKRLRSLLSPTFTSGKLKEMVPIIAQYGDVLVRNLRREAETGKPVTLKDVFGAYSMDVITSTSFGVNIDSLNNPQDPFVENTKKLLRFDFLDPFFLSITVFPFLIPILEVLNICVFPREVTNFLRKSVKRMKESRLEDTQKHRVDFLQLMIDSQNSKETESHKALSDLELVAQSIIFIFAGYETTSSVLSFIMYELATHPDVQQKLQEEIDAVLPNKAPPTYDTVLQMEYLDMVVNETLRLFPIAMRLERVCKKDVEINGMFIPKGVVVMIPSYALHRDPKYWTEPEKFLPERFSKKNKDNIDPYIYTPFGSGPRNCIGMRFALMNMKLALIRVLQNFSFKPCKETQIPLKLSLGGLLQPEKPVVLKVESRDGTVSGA

Regarding `Nc1c2c(nc3ccccc13)CCCC2O` (centres undefined), the Potency result in assay [1], in assay [3] and in assay [4] was “inactive” in each case. Moreover, in assay [2], the Potency is 15.5 µM (active).

Consider `CC(C)(C)c1ccc(O)c(O)c1`, for which the Potency was 61.5 µM (active) in assay [1] and 41.1 µM (active) in assay [2]. Besides, the Potency entry in assay [3] and in assay [4] was “inactive” throughout.

In the case of `OCCCC1CCCCC1`, the Potency entry in assay [1], in assay [2], in assay [3] and in assay [4] was “inactive” each time.

Consider `C[C@H]1C[C@@H](O)CC(C)(C)C1`, for which the Potency result in assay [1], in assay [2], in assay [3] and in assay [4] was “inactive” each time.

For the molecule `O=C(CCCN1CCN(c2ccccn2)CC1)c1ccc(F)cc1`, the figures for the Potency in assay [1] and in assay [3] were 7.76 µM (active) and 6.74 µM (active), respectively. The Potency result in assay [2] and in assay [4] was “inactive” in each case.

Consider `CN1CCN(c2cc3c(cc2F)c(=O)c(C(=O)O)cn3-c2ccc(F)cc2)CC1`, for which the Potency result in assay [1], in assay [2], in assay [3] and in assay [4] was “inactive” in each case.

As to `CN(C)CCCSc1ccccc1NC(=O)/C=C/c1ccccc1`, the Potency entry in assay [1], in assay [2], in assay [3] and in assay [4] was “inactive” in each case.

For the molecule `CCOC(=O)CCC(C)=O`, the Potency entry in assay [1], in assay [2], in assay [3] and in assay [4] was “inactive” in each case.

For the molecule `CC/C=C\CCOC(C)=O`, the Potency entry in assay [1], in assay [2], in assay [3] and in assay [4] was “inactive” in each case.

For the molecule `CC(C)CNCC(C)C`, the Potency entry in assay [1], in assay [2], in assay [3] and in assay [4] was “inactive” in each case.

As to `CCCCCCCCCCCCCCCCC`, the Potency result in assay [1], in assay [3] and in assay [4] was “inactive” in each case. Moreover, the Potency in assay [2] was 12.6 µM (active).

For the molecule `ClC(Cl)(Br)Br`, the Potency entry in assay [1], in assay [2], in assay [3] and in assay [4] was “inactive” throughout.

Consider `C1OCOCO1`, for which the Potency result in assay [1], in assay [2], in assay [3] and in assay [4] was “inactive” throughout.

Regarding `CCCCCCCCCCCC`, the Potency result in assay [1], in assay [2], in assay [3] and in assay [4] was “inactive” in each case.

Turning to `CC[N+](C)(C)c1cccc(O)c1`, the Potency entry in assay [1], in assay [2], in assay [3] and in assay [4] was “inactive” in each case.

Consider `NS(=O)(=O)c1cc(C(=O)O)cc(N2CCCC2)c1Oc1ccccc1`, for which the Potency result in assay [1], in assay [2], in assay [3] and in assay [4] was “inactive” each time.

For `Cc1cc2c(cc1S(N)(=O)=O)S(=O)(=O)CCC2`, the Potency result in assay [1], in assay [2], in assay [3] and in assay [4] was “inactive” in each case.

In the case of `CCCc1cc(C(N)=S)ccn1`, the Potency entry in assay [1], in assay [2], in assay [3] and in assay [4] was “inactive” each time.

On to `NS(=O)(=O)c1ccc(C(=O)O)cc1`, for which the Potency result in assay [1], in assay [2], in assay [3] and in assay [4] was “inactive” in each case.

As for `CC(NC(CCc1ccccc1)C(=O)O)C(=O)N1C(=O)N(C)CC1C(=O)O` (centres undefined), the Potency entry in assay [1], in assay [2], in assay [3] and in assay [4] was “inactive” throughout.

On to `O=C(O)CNC(=O)c1ccc([N+](=O)[O-])cc1`, for which the Potency entry in assay [1], in assay [2], in assay [3] and in assay [4] was “inactive” throughout.

With `O=c1cc(-c2ccccc2)oc2ccccc12`, the Potency in assay [1] is 17.8 µM (active) and 15.4 µM (active); in assay [2], 317 nM (active) and 477 nM (active). In addition, the Potency entry in assay [3] and in assay [4] was “inactive” in each case.

Turning to `CC(C)CCCC(C)N` (centres undefined), the Potency result in assay [1], in assay [3] and in assay [4] was “inactive” each time. Besides, in assay [2], the Potency is 21.9 µM (active).

With `CC(C)OC(=O)c1ccccc1`, the Potency result in assay [1], in assay [2], in assay [3] and in assay [4] was “inactive” in each case.

For the molecule `Nc1cc(=O)[nH]c(N)n1`, the Potency entry in assay [1], in assay [2], in assay [3] and in assay [4] was “inactive” each time.

As for `Cc1sccc1Br`, the Potency result in assay [1], in assay [2], in assay [3] and in assay [4] was “inactive” throughout.

As to `CCCCCCCCS(=O)(=O)Cl`, the Potency in assay [1] is 32 µM (active). In addition, the Potency result in assay [2], in assay [3] and in assay [4] was “inactive” in each case.

Take `CCC(=O)OC(C)c1ccccc1` (centres undefined): the Potency result in assay [1], in assay [2], in assay [3] and in assay [4] was “inactive” in each case.

For the molecule `COC(=O)c1cc(C(=O)OC)cc(S(=O)(=O)O)c1`, the Potency result in assay [1], in assay [3] and in assay [4] was “inactive” throughout.

Turning to `CC(=O)CC(C)C`, the Potency entry in assay [1], in assay [3] and in assay [4] was “inactive” each time.

As to `CCC=O`, the Potency entry in assay [1], in assay [3] and in assay [4] was “inactive” throughout.

On to `CC(=O)OCC(CCn1cnc2cnc(N)nc21)COC(C)=O`, for which the Potency entry in assay [1], in assay [3] and in assay [4] was “inactive” throughout.

For the molecule `CCO[Si](CCC1CCC2OC2C1)(OCC)OCC` (centres undefined), the Potency result in assay [1], in assay [3] and in assay [4] was “inactive” each time.

As for `NC(CSCC(=O)O)C(=O)O` (centres undefined), the Potency result in assay [1], in assay [3] and in assay [4] was “inactive” throughout.

In the case of `CN1N=C(C(N)=O)CCC1=O`, the Potency result in assay [1], in assay [3] and in assay [4] was “inactive” in each case.

For `CC(C)=CCCC(C)CC(=O)O` (centres undefined), the Potency in assay [1] was 63.3 µM (active). Besides, the Potency entry in assay [3] and in assay [4] was “inactive” each time.

As to `CCCCCCCCCCCCN(CCCCCCCCCCCC)CCCCCCCCCCCC`, the Potency result in assay [1], in assay [3] and in assay [4] was “inactive” each time.

As to `O=C1CC2CC1C1CCCC21` (centres undefined), the Potency entry in assay [1], in assay [3] and in assay [4] was “inactive” throughout.

`CN1C(=O)N(C)C(O)C1O` (centres undefined): the Potency entry in assay [1], in assay [3] and in assay [4] was “inactive” throughout.

On to `c1ccc([C@H]2CN3CCSC3=N2)cc1`, for which the Potency entry in assay [1], in assay [3] and in assay [4] was “inactive” throughout.

Take `CC(=O)CC(C)(C)C1CCCCC1`: the Potency entry in assay [1], in assay [3] and in assay [4] was “inactive” throughout.

As to `Cc1ccc(Cl)cc1Cl`, the Potency result in assay [1], in assay [3] and in assay [4] was “inactive” throughout.

In the case of `CCOC(=O)c1c(C)n(C)c2ccc(O)cc12`, the Potency in assay [2] is 0.512 µM (active). Further, the Potency result in assay [3] is “inactive”.

Consider `CCC(C)S` (centres undefined), for which the activity change, negative = inhibition in assay [1] was -9.04% [at 4.07 µM]; in assay [3], 1.71% [at 2.72 µM]; in assay [4] it was 2.72% [at 4.07 µM].

For `C=C(C)C(=O)OCCCCCCCC(C)C`, the Potency entry in assay [1], in assay [3] and in assay [4] was “inactive” in each case.

On to `N#Cc1ccc(C2CCCc3cncn32)cc1` (centres undefined), for which the Potency entry in assay [2] and in assay [3] was “inactive” in each case.

These data come from PubChem BioAssay (Tox21).
